# In the library only some 19% were active in any assay of this set; here they are far more common.
# DT40 TDP1 no CPT: qHTS for Inhibitors of human tyrosyl-DNA phosphodiesterase 1 (TDP1): qHTS in cells in absence of CPT | DT40 Tdp1-/- hTDP1 cells, no CPT, ATP luminescence, 48 h | Potency, µM (titrated, usually from 46.2 µM), for the others: top-dose activity change, negative = growth inhibition, most hits filed as inhibitors | hit rate 15% among 420,000 | AID 686978, 2013; further: potency means the concentration at half of the fitted maximal effect; on the % scale 0 is the no-effect control and ±100 the full control effect; nearly all actives have a fitted effect of over 55% in size
#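 Growth kinetics read by CellTiter-Glo luminescence after ≥48 hr at 37 °C. Cells: DT40 Tdp1-/- stably carrying human TDP1, 400 per well, compound exposure in the absence of CPT (DMSO vehicle).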
# IL1B secr inh: qHTS for Inhibitors of Inflammasome Signaling: IL-1-beta AlphaLISA Primary Screen. THP-1 LPS/ATP IL-1B secretion, AlphaLISA, 16 h; active compounds read low. activity change, % at 57.5 µM. hit rate 4.7% among 360,000; in the data active means activity change below about -50%; inconclusive means mostly about -30% to -49%; further: on the % scale 0 is the no-effect control and ±100 the full control effect
#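 Secreted IL-1B measured by AlphaLISA bead assay after 16 h compound exposure of THP-1 cells; compounds (final up to 57.5 uM) added 1 h before LPS (250 ng/mL) and ATP (1.25 mM) stimulation; lower signal means less secretion.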
# TGFb inhibitor: qHTS for Inhibitors of TGF-b; hit rate 1.2% among 410,000; HepG2 CAGA-GFP TGF-b/SMAD3 reporter, GFP fluorescence, 18 h; TGF-beta stimulated, 500 pg/mL final; Potency, µM (doses to about 46.1 µM), without a hit: at the top dose activity, negative = inhibition, usual class: inhibitors; further: potency means the concentration at half of the fitted maximal effect; on the % scale 0 is the no-effect control and ±100 the full control effect; nearly all actives have a fitted effect of over 65% in size
#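 HEPG2 CAGA-GFP, 1000 cells/well; 2 h settle, 37 C; cpd via pin tool; TGF-b 500 pg/mL final; 18 h, 37 C; GFP imaging ex488/em500-530; %Activity normalised to -TGF-b and +DMSO controls; CRC fit, curve class.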
# HepG2 tox: qHTS for Inhibitors of TGF-b: Cytotox Counterscreen. HepG2 CAGA-GFP viability, ATP luminescence, 18 h. hit rate 0.76% among 410,000. Potency, µM (highest dose often 46.1 µM), inactives show at the top dose activity change, negative = cytotoxicity, hits mostly cytotoxic. AID 588856, 2011; further: potency means the concentration at half of the fitted maximal effect
#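 HepG2 CAGA-GFP cells (1000/well, DMEM with 1% FBS) received compound, then TGF-beta at 500 pg/mL final, and were incubated 18 hours at 37 degrees C. Viability was read by CellTiter-Glo luminescence. Media-only wells were set as complete cell-killing and DMSO as no toxicity.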
# S-ASM inh: Inhibitors of Secretory Acid Sphingomyelinase (S-ASM): qHTS; Sphingomyelin phosphodiesterase (Homo sapiens), P17405; placental ASM, HMU-PC fluorogenic substrate, 60 min; Potency, µM (series often up to 57.5 µM), for the others: at the top dose activity change, negative = inhibition, usual class: inhibitors; hit rate 0.006% among 340,000; AID 504937, 2011; further: potency means the concentration at half of the fitted maximal effect
# Target sequence (P17405 47-631 limits assumed): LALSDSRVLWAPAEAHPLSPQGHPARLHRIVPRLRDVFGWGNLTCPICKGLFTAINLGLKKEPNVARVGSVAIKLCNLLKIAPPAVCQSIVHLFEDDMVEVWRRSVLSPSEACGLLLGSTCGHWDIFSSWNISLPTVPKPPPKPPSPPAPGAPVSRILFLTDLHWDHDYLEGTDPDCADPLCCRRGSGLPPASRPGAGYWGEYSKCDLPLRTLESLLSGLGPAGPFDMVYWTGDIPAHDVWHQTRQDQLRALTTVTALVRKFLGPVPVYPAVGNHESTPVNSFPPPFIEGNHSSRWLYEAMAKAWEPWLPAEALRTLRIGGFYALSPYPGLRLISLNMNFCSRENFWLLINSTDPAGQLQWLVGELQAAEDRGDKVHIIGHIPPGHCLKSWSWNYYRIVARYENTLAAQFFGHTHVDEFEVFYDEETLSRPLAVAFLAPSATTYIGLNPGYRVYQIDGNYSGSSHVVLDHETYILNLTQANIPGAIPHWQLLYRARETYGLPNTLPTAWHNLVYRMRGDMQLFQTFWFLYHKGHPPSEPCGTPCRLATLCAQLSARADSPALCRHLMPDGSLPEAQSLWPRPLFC
#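 qHTS format. ASM enzyme prepared from human placenta hydrolyses the fluorogenic substrate HMU-PC0 (9 uM final) over 60 min at 37 °C after a 10 min compound preincubation.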
# DT40 TDP1 CPT: qHTS for Inhibitors of human tyrosyl-DNA phosphodiesterase 1 (TDP1): qHTS in cells in presence of CPT; chicken DT40 Tdp1-/-;hTDP1 cells + 20 nM CPT, ATP luminescence, 48 h; Potency, µM (titrated, usually from 46.2 µM), inactives show top-dose activity change, negative = growth inhibition, usual class: inhibitors; hit rate 12% among 420,000; AID 686979, 2013; further: potency means the concentration at half of the fitted maximal effect; on the % scale 0 is the no-effect control and ±100 the full control effect; nearly all actives have a fitted effect of over 55% in size
#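 Chicken DT40 Tdp1-/- cells complemented with human TDP1, 400 cells/well, exposed to compounds plus 20 nM camptothecin for at least 48 h at 37 C; viability read as ATP content by CellTiter-Glo luminescence.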
# Numbers without * were called inactive; i = inactive; ? = inconclusive; nt = not tested or not shown. Unless noted, the call rests on the fitted dose curve; in most records, active means well fitted curve in the direction sought with a large enough effect; inconclusive means small, poorly fitted or top-dose-only effect, or another doubt; inactive means no such curve, though single readings can be large; an effect the other way counts as inactive or inconclusive.
SMILES,DT40 TDP1 no CPT,IL1B secr inh,TGFb inhibitor,HepG2 tox,S-ASM inh,DT40 TDP1 CPT
COC(=O)c1c(Oc2ccc(C(C)=O)cc2)nnc(-c2ccccc2)c1-c1ccccc1,?,nt,?,-18%,nt,18µM*
CCOC(=O)c1ccc(NC(=O)C2CCN(S(=O)(=O)c3ccccc3)CC2)cc1,?,6,9%,1%,-6%,26µM*
Cc1noc(C)c1-c1ccc(C(=O)N2CCN(C)CC2)c2occc12,-17%,39,-4%,-15%,nt,?
Nc1c(C(=O)N2CCOCC2)sc2nc(N3CCOCC3)c3c(c12)CCCC3,?,-10,28%,-13%,i,?
CC(=O)Nc1ccc(N/C=C/C(=O)c2ccc(C)cc2)cc1,11%,-16,-22%,-24%,25%,3%
CC(=O)N1CCN(C(=O)C(=O)Nc2c3c(nn2-c2ccc(Cl)cc2)CSC3)CC1,-13%,nt,15%,1%,nt,-1%
Cn1c(=O)c2c(nc(Br)n2C/C=N/NC(N)=S)n(C)c1=O,?,nt,?,-15%,3%,21µM*
COc1ccc2c(-c3ccc(OCCN4CCCCC4)cc3)c(-c3ccccc3OC)sc2c1,15µM*,-20,?,13µM*,?,-104%
CCOC(=O)C(C(=O)OCC)c1c([N+](=O)[O-])c(=O)n2c3c(cccc13)CCC2,21µM*,9,0%,-6%,-10%,?
O=C(CN1C(=O)c2ccc(Br)cc2C1=O)NCC1CCCO1 (stereo not drawn),-3%,-1,2%,0%,0%,2%
CC1CN(c2ccc([N+](=O)[O-])c(NCCOc3ccccc3)c2)CCN1 (stereo not drawn),?,-62*,?,-49%,-12%,?
COc1cccc(/C=N/NC(=S)NC2CC3CC2C2C=CCC32)c1O (stereo not drawn),29µM*,nt,-4%,-19%,i,?
O=C(NCC(c1ccco1)S(=O)(=O)c1cccs1)c1ccccc1 (stereo not drawn),?,nt,12%,-4%,nt,?
C=CCn1c(SC(F)F)nc2scc(-c3ccco3)c2c1=O,5%,?,10µM*,-17%,-2%,9%
CCNC(=O)C1(C)CCN(C(=O)c2cc(OC)c(OC)c(OC)c2)C1 (stereo not drawn),15%,29,25%,3%,nt,-6%
Cc1cc(C)c(NS(=O)(=O)c2cc(-c3onc(C)c3C)ccc2C)c(C)c1,8.2µM*,nt,-10%,13%,nt,13µM*
COc1ccc(N2CCN(CCCNC(=O)C3COc4ccccc4C3)CC2)cc1 (stereo not drawn),16µM*,nt,3%,-34%,nt,12µM*
Cc1ccccc1CSc1nnc(-c2ccco2)n1Cc1ccco1,?,-3,?,-24%,-2%,?
CC(C)(C)C(=O)N1CCN(c2nc3ccccc3s2)CC1,?,10,22%,25%,-2%,-23%
CCc1cccc(NC(=O)CSc2nc3ccccc3nc2N2CCCCC2)c1,16µM*,nt,-4%,-16%,nt,12µM*
Cc1ccccc1NC(=O)c1sc2nc3c(cc2c1N)CN(Cc1ccccc1)CC3,18µM*,nt,1%,-15%,nt,?
COc1ccc(-c2nc(NC(=O)c3n[nH]c(=O)c4ccccc34)sc2C)cc1,9.2µM*,18,0%,-25%,-3%,21µM*
CS(=O)(=O)c1nc(-c2ccc(Br)cc2)cc(-c2ccccc2)c1C#N,2.6µM*,-59*,-17%,-102%,-6%,4.1µM*
O=C(COC(=O)/C=C/c1cccc(Cl)c1)Nc1cccc(S(=O)(=O)NC2=NCCC2)c1,8%,?,-4%,-9%,-7%,-20%
Cc1ccc(S(=O)(=O)N2CCCN(C(=O)c3ccc(-n4cccn4)cc3)CC2)cc1,?,1,-9%,-3%,-1%,?
SMILES,DT40 TDP1 no CPT,IL1B secr inh,TGFb inhibitor,HepG2 tox,S-ASM inh,DT40 TDP1 CPT
Clc1ccc(-c2ccnc3nc(N4CCOCC4)nn23)c(Cl)c1,-3%,12,-1%,-28%,32%,1%
Brc1ccc(-c2cn3ccccc3n2)s1,23µM*,4,?,-23%,1%,7.3µM*
COc1ccc(C2CC(=O)c3cc(OC)ccc3O2)cc1 (stereo not drawn),?,-26,13%,-9%,139%,-27%
CCOc1cc(N2CCOCC2)c(OCC)cc1NC(=O)c1ccc(S(C)(=O)=O)cc1,-21%,-3,0%,4%,-8%,-2%
Cc1ccc(S(=O)(=O)N2CCN(C(=O)c3cc(C4CC4)nc4c3cnn4C(C)C)CC2)cc1,4.1µM*,?,?,-31%,5%,?
Oc1ccc(C=NNC(=S)Nc2ccc(F)cc2)c(O)c1,?,145,-4%,-12%,3%,-104%
CC1CCCC(C)N1C(=O)COC(=O)c1c[nH]c2ccccc12 (stereo not drawn),3.3µM*,-7,-8%,-14%,1%,-8%
Cc1c(CN(C)C)c2c(n1Cc1ccccc1)C(=O)c1ccccc1-2,?,-63*,19%,-61%,-8%,?
Cc1ccc(-n2nc(C)c3c(C(=O)NCCc4ccccc4)cc(C)nc32)cc1,?,nt,-2%,6%,nt,?
CCCC(=O)N1CCc2cc(OC)c(OC)cc2C1COc1ccc2c(C)cc(=O)oc2c1 (stereo not drawn),13µM*,nt,1%,-5%,nt,?
N[C@@H](CS(=O)O)C(=O)O,0%,nt,nt,nt,nt,1%
COc1ccc(CCNC(=O)CCCCCN2C(=O)[C@@H]3Cc4ccccc4CN3C2=O)cc1OC,?,24,-6%,1%,3%,21µM*
CC(=O)NC(CC(=O)NCCOc1ccccc1F)c1ccccc1 (stereo not drawn),-12%,3,1%,-32%,1%,-17%
CCOC(=O)c1ccc(NC(=O)CC2C(=O)N(c3ccc(F)cc3)C(=O)N2Cc2cccnc2)cc1 (stereo not drawn),15µM*,nt,15%,3%,nt,18µM*
CN(C)CCN1C(=O)c2ccccc2C1=O,-12%,45,-3%,-8%,-7%,0%
O=C(NCc1ccccc1)C1CCC(CNS(=O)(=O)c2cccs2)CC1 (stereo not drawn),-11%,0,7%,-17%,0%,8%
CCOc1ccc(S(=O)(=O)Nc2ccc(C(=O)NCC(c3ccccc3)N(C)C)cc2)cc1 (stereo not drawn),3%,0,-3%,-8%,2%,0%
